The structures appear in SMILES notation. This is part of a sample that, as a whole, favours compounds with a hit. Of some 83,000 tested, about 20% had one in any assay.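 How to read the values: 0–100, growth inhibition (40 = 60% inhibited); 0, no net growth; -100 to 0, cell death (-40 = 40% of starting cells died; -100 = all dead).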 Values without a mark were called inactive. Active and inactive are the calls of the source. Rule for the calls: active = growth percent below 10; inactive = the rest.

This passage reports growth results from PubChem BioAssay (NCI).

What all share (test): NCI-60 one-dose screen, 48 h (100 = growth as untreated, 0 = no growth, -100 = all killed)
One assay relates to NCI-H23 lung. Conditions: 10 µM unless noted.
The subject of the next assay is NCI-H226 lung. The settings on record: 10 µM unless noted.
For the next assay, the system named is NCI-H322M lung. Conditions: 10 µM unless noted.
The next assay concerns HOP-62 NSCLC. The settings on record: 10 µM unless noted.
The subject of the next assay is NCI-H460 lung. Conditions: 10 µM unless noted.
The next assay concerns HOP-92 NSCLC. The settings on record: 10 µM unless noted.
The subject of a further assay is NCI-H522 lung. Conditions: 10 µM.
In another assay the test system is 786-0 renal. Conditions: 10 µM unless noted.
The next assay deals with COLO 205 colon. The settings on record: 10 µM unless noted.
Another assay has as its system DU-145 prostate. Conditions: 10 µM unless noted.
The test system of another assay is K-562 leukemia. Conditions: 10 µM unless noted.
The subject of a further assay is MALME-3M melanoma. Conditions: 10 µM unless noted.
A further assay concerns MDA-MB-231 breast. The settings on record: 10 µM unless noted.
For a further assay, the system named is SF-268 CNS. The settings on record: 10 µM unless noted.
In a further assay the test system is SF-295 CNS. The settings on record: 10 µM unless noted.
The test system of a further assay is SF-539 CNS. Conditions: 10 µM unless noted.
The subject of another assay is UACC-257 melanoma. The settings on record: 10 µM unless noted.
The next assay has as its system M14 melanoma. Conditions: 10 µM unless noted.
In another assay the test system is RXF 393 renal. Conditions: 10 µM unless noted.
The subject of the next assay is A549/ATCC NSCLC. The settings on record: 10 µM unless noted.

Regarding `Nc1ccc(Oc2c(F)c(F)c(Oc3ccc(N)cc3)c(F)c2F)cc1`, the growth is 96.5% in the assay with NCI-H23 lung; 104% in the assay on NCI-H226 lung; -4.94% (active) in the assay on NCI-H322M lung; 101% with HOP-62 NSCLC; 112% with NCI-H460 lung; 80.5% with HOP-92 NSCLC. Moreover, the growth in the assay with NCI-H522 lung is 90.4%; with 786-0 renal it was 106%; in the assay with COLO 205 colon, 108%; in the assay on DU-145 prostate, 107%; in the assay on K-562 leukemia, 93.3%; in the assay with MALME-3M melanoma, 87.1%. The growth is 109% with MDA-MB-231 breast; 97.9% in the assay with SF-268 CNS; 103% in the assay on SF-295 CNS; 111% in the assay with SF-539 CNS; 9.12% (active) with UACC-257 melanoma; 99.1% with M14 melanoma.
With `CCOC(=O)c1sc(NC(=O)COc2cccc(/C=C3\CCc4cc(OC)ccc4C3=O)c2)nc1C`, the growth in the assay with NCI-H23 lung was 89.5%; in the assay on NCI-H226 lung it was 85.2%; in the assay on NCI-H322M lung, 99.8%; with HOP-62 NSCLC, 96.5%; in the assay on NCI-H460 lung, 80.8%; with HOP-92 NSCLC, 72.5%. Besides, the growth with NCI-H522 lung was 43.9%; with 786-0 renal, 88.1%; in the assay with COLO 205 colon, 135%; in the assay on K-562 leukemia, 5.6% (active); in the assay on MALME-3M melanoma, 77.1%; in the assay on MDA-MB-231 breast, 89.2%. Moreover, the growth in the assay on SF-268 CNS was 69.4%; in the assay with SF-295 CNS, 90.3%; with SF-539 CNS, 26.4%; with UACC-257 melanoma, 84.2%; with M14 melanoma it was 89%.
Regarding `O=C(c1ccc(N2CCOCC2)cc1[N+](=O)[O-])N1CCOCC1`, the growth is 97.2% with NCI-H23 lung; 97.9% in the assay with NCI-H226 lung; 111% in the assay on NCI-H322M lung; 94.8% with HOP-62 NSCLC; 116% in the assay on NCI-H460 lung; 94.3% in the assay on HOP-92 NSCLC. In addition, the growth in the assay on NCI-H522 lung was 94%; with 786-0 renal it was 102%; in the assay on COLO 205 colon, 87.1%; with DU-145 prostate, 114%; in the assay on K-562 leukemia it was 159%; with MALME-3M melanoma it was 103%. For the same molecule, the growth with MDA-MB-231 breast is 134%; with SF-268 CNS, 110%; in the assay with SF-295 CNS it was -38.9% (active); in the assay on SF-539 CNS it was 107%; in the assay on UACC-257 melanoma it was 43.9%; in the assay on M14 melanoma, 107%.
As to `C/C=C(/C(=C/C)c1ccc(O)cc1)c1ccc(O)cc1`, the growth was 48% in the assay with NCI-H23 lung; 69.9% in the assay with NCI-H226 lung; 27.4% in the assay on NCI-H322M lung; 36% in the assay with HOP-62 NSCLC; 20.2% in the assay on NCI-H460 lung; 58.5% with HOP-92 NSCLC. For the same molecule, the growth is 55.3% in the assay with NCI-H522 lung; 39.3% in the assay on 786-0 renal; 28.2% in the assay with DU-145 prostate; 22.8% in the assay on K-562 leukemia; 23.1% in the assay on MALME-3M melanoma; 49.1% in the assay with MDA-MB-231 breast. Moreover, the growth with RXF 393 renal was 8.39% (active); in the assay with SF-268 CNS, 45.6%; in the assay with SF-295 CNS, 12%; in the assay with SF-539 CNS it was -3.67% (active); in the assay with UACC-257 melanoma, 53.9%; with M14 melanoma, 15.4%.
Regarding `Cc1ccc(/C=C(/C#N)n2nnc3ncccc32)cc1`, the growth in the assay on NCI-H23 lung was -1.23% (active); in the assay on NCI-H226 lung, 32.1%; in the assay on NCI-H322M lung, 28.2%; with HOP-62 NSCLC, 20.5%; in the assay with NCI-H460 lung it was -14% (active); with HOP-92 NSCLC, -19.5% (active). For the same molecule, the growth in the assay with A549/ATCC NSCLC is 2.14% (active); with 786-0 renal it was 5.6% (active); in the assay with COLO 205 colon, -45.3% (active); with DU-145 prostate, -27.2% (active); in the assay on K-562 leukemia, 5.03% (active); in the assay with MALME-3M melanoma, 22.7%. Further, the growth in the assay on MDA-MB-231 breast is -3.95% (active); in the assay on RXF 393 renal it was -28.4% (active); in the assay with SF-268 CNS it was 25.3%; with SF-295 CNS, 27.8%; in the assay with SF-539 CNS it was -53.8% (active); in the assay on UACC-257 melanoma it was 31.1%. Moreover, in the assay with M14 melanoma, the growth was -4.85% (active).
For the molecule `Cc1ccc2c(c1)C(=O)/C(=C\Nc1ccc(C(N)=O)cc1)C(O)O2` (stereo unspecified), the growth is 114% in the assay on NCI-H23 lung; 154% in the assay on NCI-H226 lung; 95.8% with NCI-H322M lung; 88.3% with HOP-62 NSCLC; 111% in the assay with NCI-H460 lung; -17.9% (active) in the assay on HOP-92 NSCLC. Besides, the growth is 114% with A549/ATCC NSCLC; 110% with 786-0 renal; 108% with COLO 205 colon; 107% in the assay with DU-145 prostate; 97.7% in the assay on K-562 leukemia; 86.7% with MALME-3M melanoma. For the same molecule, the growth with MDA-MB-231 breast was 83.1%; in the assay with RXF 393 renal it was 111%; with SF-268 CNS, 82.8%; with SF-295 CNS, 94%; in the assay on SF-539 CNS, 99.8%; with UACC-257 melanoma, 118%.
With `O=C(Nc1ccccc1)c1cc(-n2cnc([N+](=O)[O-])c2)cc(-n2cnc([N+](=O)[O-])c2)n1`, the growth with NCI-H23 lung was 98.6%; with NCI-H226 lung, 86.2%; in the assay on NCI-H322M lung, 92%; in the assay on HOP-62 NSCLC, 102%; in the assay on NCI-H460 lung, 119%; in the assay on HOP-92 NSCLC, 49.7%. For the same molecule, the growth in the assay with A549/ATCC NSCLC is 87%; in the assay on 786-0 renal, 102%; in the assay on COLO 205 colon, 97.4%; in the assay on DU-145 prostate it was 110%; in the assay on K-562 leukemia, 86.5%; in the assay with MALME-3M melanoma, 94.4%. Moreover, the growth in the assay on MDA-MB-231 breast is 88.6%; in the assay with RXF 393 renal it was -14.6% (active); in the assay on SF-268 CNS, 119%; in the assay with SF-295 CNS, 130%; in the assay on SF-539 CNS, 102%; in the assay on UACC-257 melanoma, 89.3%. Besides, in the assay on M14 melanoma, the growth is 94.6%.
Take `COc1c(O)cc2c(c1CC=C(C)C)OC(=O)c1c(cc(O)c(CC=C(C)C)c1O)O2`: the growth in the assay on NCI-H23 lung is -8.77% (active); with NCI-H226 lung, 88.1%; in the assay with NCI-H322M lung it was 77.1%; with HOP-62 NSCLC it was 6.39% (active); in the assay on NCI-H460 lung, 9.47% (active); in the assay with HOP-92 NSCLC, 54.6%. In addition, the growth was 57.1% in the assay on A549/ATCC NSCLC; 19.3% in the assay with 786-0 renal; 107% with COLO 205 colon; 71.6% with DU-145 prostate; 23.9% in the assay on K-562 leukemia; 113% in the assay with MALME-3M melanoma. In addition, the growth is 4.16% (active) in the assay on MDA-MB-231 breast; -43.5% (active) with RXF 393 renal; 41% in the assay on SF-268 CNS; 81% with SF-295 CNS; 68.8% in the assay on SF-539 CNS; 92.6% in the assay with UACC-257 melanoma. Besides, the growth with M14 melanoma is 27.3%.
